Assay in all cases: DAPPL (digital affinity profiling via proximity ligation, sequencing); 10 mM Tris-HCl pH 7.5, 50 mM NaCl, 1 mM DTT, 4% glycerol, room temperature, 30 min; GST-TFs on glutathione beads, 16-mer random dsDNA library, 0.1% formaldehyde crosslink after washing; high values mean tight binding
What all share (conditions): protein: recombinant; tags: N-terminal GST; dsDNA, one strand shown

For one test, the target named is T1, ERF (Homo sapiens, UniProt P50548 1-548).
T1 sequence: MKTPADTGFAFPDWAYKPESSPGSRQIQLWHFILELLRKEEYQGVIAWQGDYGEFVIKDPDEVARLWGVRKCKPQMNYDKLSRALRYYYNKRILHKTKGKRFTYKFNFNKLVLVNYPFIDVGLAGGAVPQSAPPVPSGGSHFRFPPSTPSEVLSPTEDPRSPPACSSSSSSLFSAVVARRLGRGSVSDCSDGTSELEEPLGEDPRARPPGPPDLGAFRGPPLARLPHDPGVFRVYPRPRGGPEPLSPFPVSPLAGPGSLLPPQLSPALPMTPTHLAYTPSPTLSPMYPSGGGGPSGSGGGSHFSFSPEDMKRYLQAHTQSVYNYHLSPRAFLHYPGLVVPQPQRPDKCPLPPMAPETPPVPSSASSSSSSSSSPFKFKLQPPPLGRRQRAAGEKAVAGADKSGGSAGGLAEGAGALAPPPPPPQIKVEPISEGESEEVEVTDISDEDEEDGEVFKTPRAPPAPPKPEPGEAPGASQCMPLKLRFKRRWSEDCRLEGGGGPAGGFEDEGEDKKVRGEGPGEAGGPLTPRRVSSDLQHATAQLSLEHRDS
Put shortly:
(§1)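 Binding signal is given per hexamer as its read frequency for a factor divided by its frequency in the tag-only sample. GST-fused human transcription factors were expressed in yeast, captured on glutathione beads, barcoded with DNA and pooled with that sample, then incubated with 200 nmole of a 16-mer random double-stranded DNA library in Tris/NaCl/DTT/glycerol buffer for 30 min at room temperature. The pools were then washed, crosslinked, proximity-ligated, amplified by PCR and sequenced on an Illumina NextSeq500.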

The target of a further test is T2, ETV3L (Homo sapiens, UniProt Q6ZN32 1-361).
T2 sequence: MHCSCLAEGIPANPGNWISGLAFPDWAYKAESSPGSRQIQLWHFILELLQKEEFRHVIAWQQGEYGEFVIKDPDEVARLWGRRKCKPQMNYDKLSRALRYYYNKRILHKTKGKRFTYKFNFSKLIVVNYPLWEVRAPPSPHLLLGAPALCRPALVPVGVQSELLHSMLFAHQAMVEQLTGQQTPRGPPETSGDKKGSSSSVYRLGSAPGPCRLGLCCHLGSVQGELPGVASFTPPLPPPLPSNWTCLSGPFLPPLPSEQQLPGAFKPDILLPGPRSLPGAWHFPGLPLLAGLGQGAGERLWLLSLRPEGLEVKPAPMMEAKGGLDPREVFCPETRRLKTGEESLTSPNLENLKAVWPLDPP
Put shortly:
as §1

Another test concerns the target T3, ETS2 (Homo sapiens, UniProt P15036 1-469).
T3 sequence: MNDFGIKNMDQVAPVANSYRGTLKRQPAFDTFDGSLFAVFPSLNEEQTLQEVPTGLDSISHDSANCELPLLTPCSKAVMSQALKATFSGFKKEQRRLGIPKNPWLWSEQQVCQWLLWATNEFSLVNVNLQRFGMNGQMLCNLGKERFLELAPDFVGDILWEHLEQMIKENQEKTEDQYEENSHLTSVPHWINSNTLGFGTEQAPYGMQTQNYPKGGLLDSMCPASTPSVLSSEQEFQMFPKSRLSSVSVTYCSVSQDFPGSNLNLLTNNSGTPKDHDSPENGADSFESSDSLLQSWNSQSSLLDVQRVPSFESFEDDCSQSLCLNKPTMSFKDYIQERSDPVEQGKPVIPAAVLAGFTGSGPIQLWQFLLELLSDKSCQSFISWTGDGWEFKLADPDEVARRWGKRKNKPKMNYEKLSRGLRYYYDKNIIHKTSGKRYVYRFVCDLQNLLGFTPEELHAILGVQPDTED
The method in brief: as §1

Another test deals with T4, SPDEF (Homo sapiens, UniProt O95238 1-335).
T4 sequence: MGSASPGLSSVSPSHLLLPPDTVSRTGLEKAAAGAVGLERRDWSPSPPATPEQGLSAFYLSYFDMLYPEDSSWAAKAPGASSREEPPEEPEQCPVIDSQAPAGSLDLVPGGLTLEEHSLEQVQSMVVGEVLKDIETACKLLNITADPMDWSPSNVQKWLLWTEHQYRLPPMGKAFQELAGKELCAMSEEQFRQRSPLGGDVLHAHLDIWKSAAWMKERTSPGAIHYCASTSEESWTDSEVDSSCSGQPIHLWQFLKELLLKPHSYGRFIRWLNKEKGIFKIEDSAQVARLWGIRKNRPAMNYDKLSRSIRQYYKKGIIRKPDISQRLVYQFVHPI
The method in brief: as §1

The target of another test is T5, ETV7 (Homo sapiens, UniProt Q9Y603 1-341).
T5 sequence: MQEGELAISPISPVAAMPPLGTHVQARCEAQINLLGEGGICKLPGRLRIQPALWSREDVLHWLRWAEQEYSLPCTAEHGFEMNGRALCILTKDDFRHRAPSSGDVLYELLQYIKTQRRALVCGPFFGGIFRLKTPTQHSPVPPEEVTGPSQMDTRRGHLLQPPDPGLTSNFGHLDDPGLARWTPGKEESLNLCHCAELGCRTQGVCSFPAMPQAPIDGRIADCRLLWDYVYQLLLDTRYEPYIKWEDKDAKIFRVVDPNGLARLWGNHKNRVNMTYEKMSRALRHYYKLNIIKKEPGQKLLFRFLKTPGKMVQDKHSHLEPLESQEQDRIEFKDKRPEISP
Put shortly:
as §1

A further test addresses T6, ELF5 (Homo sapiens, UniProt Q9UKW6-2 1-255).
T6 sequence: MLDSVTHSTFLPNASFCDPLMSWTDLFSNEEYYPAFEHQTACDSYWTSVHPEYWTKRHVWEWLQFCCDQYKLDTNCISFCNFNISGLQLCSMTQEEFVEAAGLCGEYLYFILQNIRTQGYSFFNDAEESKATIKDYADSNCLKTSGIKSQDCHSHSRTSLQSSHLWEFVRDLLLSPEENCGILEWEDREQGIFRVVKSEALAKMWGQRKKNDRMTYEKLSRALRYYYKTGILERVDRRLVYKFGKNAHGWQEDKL
Put shortly:
as §1

The next test concerns the target T7, ETV3 (Homo sapiens, UniProt P41162-2 1-143).
T7 sequence: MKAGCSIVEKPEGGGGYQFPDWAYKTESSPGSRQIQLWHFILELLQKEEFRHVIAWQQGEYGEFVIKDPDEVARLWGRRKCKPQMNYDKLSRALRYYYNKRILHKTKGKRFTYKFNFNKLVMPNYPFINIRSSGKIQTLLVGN
Put shortly:
as §1

A further test deals with ETV6 (Homo sapiens, UniProt P41212 1-452). The method in brief:
as §1

Chain of ETV6 (P41212 whole entry): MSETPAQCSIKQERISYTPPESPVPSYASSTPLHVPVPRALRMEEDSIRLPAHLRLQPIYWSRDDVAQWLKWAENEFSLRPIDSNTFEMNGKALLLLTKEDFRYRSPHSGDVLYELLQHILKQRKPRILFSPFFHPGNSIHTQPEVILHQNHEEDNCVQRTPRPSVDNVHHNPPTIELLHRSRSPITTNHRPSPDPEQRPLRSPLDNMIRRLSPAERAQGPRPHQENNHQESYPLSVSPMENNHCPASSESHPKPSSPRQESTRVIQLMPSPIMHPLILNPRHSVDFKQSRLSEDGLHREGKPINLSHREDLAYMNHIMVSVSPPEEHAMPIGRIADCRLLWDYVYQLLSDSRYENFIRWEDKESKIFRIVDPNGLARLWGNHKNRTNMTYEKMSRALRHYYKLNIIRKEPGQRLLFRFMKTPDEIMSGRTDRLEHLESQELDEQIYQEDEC

For AGCTCT, the binding signal is 1.16 fold enrichment (6-mer frequency, TF over GST control) with ERF; 1.34 fold enrichment (6-mer frequency, TF over GST control) in the test with ETV3L; 1.16 fold enrichment (6-mer frequency, TF over GST control) with ETS2; 1.03 fold enrichment (6-mer frequency, TF over GST control) with SPDEF; 1.17 fold enrichment (6-mer frequency, TF over GST control) in the test with ETV7; 1.12 fold enrichment (6-mer frequency, TF over GST control) with ELF5. For the same sequence, the binding signal in the test with ETV3 was 1.21 fold enrichment (6-mer frequency, TF over GST control); with ETV6, 1.17 fold enrichment (6-mer frequency, TF over GST control).
Regarding ACTTGC, the binding signal with ERF was 1.3 fold enrichment (6-mer frequency, TF over GST control); with ETV3L, 1.48 fold enrichment (6-mer frequency, TF over GST control); with ETS2, 1.32 fold enrichment (6-mer frequency, TF over GST control); with SPDEF, 1.44 fold enrichment (6-mer frequency, TF over GST control); with ETV7, 1.37 fold enrichment (6-mer frequency, TF over GST control); with ELF5, 1.47 fold enrichment (6-mer frequency, TF over GST control). In addition, the binding signal with ETV3 is 1.49 fold enrichment (6-mer frequency, TF over GST control); with ETV6, 1.52 fold enrichment (6-mer frequency, TF over GST control).
Turning to GCTTGC, the binding signal was 1.24 fold enrichment (6-mer frequency, TF over GST control) with ERF; 1.29 fold enrichment (6-mer frequency, TF over GST control) with ETV3L; 1.24 fold enrichment (6-mer frequency, TF over GST control) in the test with ETS2; 1.22 fold enrichment (6-mer frequency, TF over GST control) with SPDEF; 1.21 fold enrichment (6-mer frequency, TF over GST control) with ETV7; 1.03 fold enrichment (6-mer frequency, TF over GST control) with ELF5. For the same sequence, the binding signal in the test with ETV3 was 1.19 fold enrichment (6-mer frequency, TF over GST control); with ETV6 it was 1.15 fold enrichment (6-mer frequency, TF over GST control).
For CAAGAT, the binding signal with ERF is 1.06 fold enrichment (6-mer frequency, TF over GST control); with ETV3L it was 1.13 fold enrichment (6-mer frequency, TF over GST control); with ETS2 it was 1.06 fold enrichment (6-mer frequency, TF over GST control); with SPDEF, 1.26 fold enrichment (6-mer frequency, TF over GST control); with ETV7, 1.02 fold enrichment (6-mer frequency, TF over GST control); with ELF5 it was 1.01 fold enrichment (6-mer frequency, TF over GST control). Further, the binding signal with ETV3 was 1.08 fold enrichment (6-mer frequency, TF over GST control); with ETV6 it was 1.01 fold enrichment (6-mer frequency, TF over GST control).
For the sequence GCTCCG, the binding signal was 1.26 fold enrichment (6-mer frequency, TF over GST control) with ERF; 1.33 fold enrichment (6-mer frequency, TF over GST control) with ETV3L; 1.33 fold enrichment (6-mer frequency, TF over GST control) in the test with ETS2; 1.34 fold enrichment (6-mer frequency, TF over GST control) with SPDEF; 1.27 fold enrichment (6-mer frequency, TF over GST control) in the test with ETV7; 1.25 fold enrichment (6-mer frequency, TF over GST control) in the test with ELF5. Also, the binding signal was 1.2 fold enrichment (6-mer frequency, TF over GST control) with ETV3 and 1.19 fold enrichment (6-mer frequency, TF over GST control) with ETV6.
For the sequence TTCCAA, the binding signal is 1.27 fold enrichment (6-mer frequency, TF over GST control) with ERF; 1.3 fold enrichment (6-mer frequency, TF over GST control) with ETV3L; 1.25 fold enrichment (6-mer frequency, TF over GST control) with ETS2; 1.29 fold enrichment (6-mer frequency, TF over GST control) with SPDEF; 1.27 fold enrichment (6-mer frequency, TF over GST control) in the test with ETV7; 1.21 fold enrichment (6-mer frequency, TF over GST control) with ELF5. Moreover, the binding signal in the test with ETV3 is 1.22 fold enrichment (6-mer frequency, TF over GST control); with ETV6, 1.29 fold enrichment (6-mer frequency, TF over GST control).
Turning to ATGGTA, the binding signal is 1.38 fold enrichment (6-mer frequency, TF over GST control) in the test with ERF; 1.35 fold enrichment (6-mer frequency, TF over GST control) with ETV3L; 1.37 fold enrichment (6-mer frequency, TF over GST control) with ETS2; 1.31 fold enrichment (6-mer frequency, TF over GST control) in the test with SPDEF; 1.48 fold enrichment (6-mer frequency, TF over GST control) with ETV7; 1.39 fold enrichment (6-mer frequency, TF over GST control) with ELF5. The binding signal was 1.35 fold enrichment (6-mer frequency, TF over GST control) with ETV3 and 1.31 fold enrichment (6-mer frequency, TF over GST control) in the test with ETV6.

Source of the values: publication PMC7862700, “An all-to-all approach to the identification of sequence-specific readers for epigenetic DNA modifications on cytosine”.
